PubChem BioAssay AID1903 (Southern Research Specialized Biocontainment Screening …, 2009)
Screen size: about 310,000 compounds; about 1,200 (0.39%) were called active. The rule behind the calls is not given here. A selection follows. Entries with a potency or affinity are not part of this list.

Each molecule was assayed against Large T antigen (Simian virus 40) (UniProt P03070) (assay: TAg ATPase/helicase activity blockers – biochemical (AID 1903)). Settings: SV40 large T antigen ATPase/helicase inhibition assay; at 20 µM; active compounds read high.
Chain of Large T antigen (Simian virus 40) (P03070 whole entry, looked up): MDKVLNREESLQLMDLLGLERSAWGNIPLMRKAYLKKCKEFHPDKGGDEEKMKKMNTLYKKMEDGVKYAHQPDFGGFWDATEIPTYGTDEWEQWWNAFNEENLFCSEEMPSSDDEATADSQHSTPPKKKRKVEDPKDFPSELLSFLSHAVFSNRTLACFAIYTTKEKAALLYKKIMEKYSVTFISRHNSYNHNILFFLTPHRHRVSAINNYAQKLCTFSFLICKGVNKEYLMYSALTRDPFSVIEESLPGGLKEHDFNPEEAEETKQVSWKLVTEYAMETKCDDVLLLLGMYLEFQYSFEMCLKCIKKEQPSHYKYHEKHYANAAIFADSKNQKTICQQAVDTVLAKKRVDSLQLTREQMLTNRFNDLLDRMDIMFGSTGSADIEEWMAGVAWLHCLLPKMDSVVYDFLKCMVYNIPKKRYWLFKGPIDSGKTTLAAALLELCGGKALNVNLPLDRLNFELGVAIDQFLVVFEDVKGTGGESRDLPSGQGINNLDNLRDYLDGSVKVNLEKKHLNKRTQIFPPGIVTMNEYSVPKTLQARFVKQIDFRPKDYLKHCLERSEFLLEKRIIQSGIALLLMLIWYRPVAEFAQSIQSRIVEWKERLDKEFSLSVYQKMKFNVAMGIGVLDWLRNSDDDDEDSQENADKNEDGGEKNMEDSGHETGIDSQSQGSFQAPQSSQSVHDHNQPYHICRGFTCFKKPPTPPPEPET

inhibition, inactive:
CCCC(c1nnnn1CS(=O)(=O)c1ccc(C)cc1)N1CCC(C(N)=O)CC1 (stereo unspecified) 1.94%
CCOc1ccc(NC(=O)CCn2ccnc2)cc1 2.19%
O=C(CCCCCN1C(=O)c2ccccc2C1=O)NCCc1nc2ccccc2[nH]1 5.03%
COc1ccc(Nc2nc(N3CCN(S(=O)(=O)N(C)C)CC3)nc3ccccc23)cc1 6.91%
COc1ccc(-c2nc(-c3cccs3)c(-c3cccs3)[nH]2)cc1OC 8.77%
Oc1ccc(/C=N/Nc2cccc(Cl)n2)c(O)c1 21.8%
Clc1nccnc1N/N=C/c1ccc(Br)cc1 0.07%
Fc1ccc(/C=N/Nc2nccnc2Cl)cc1 8.81%
Oc1ccccc1/C=N/Nc1nccnc1Cl 0.02%
Oc1ccc(/C=N/Nc2ccnc3cc(Cl)ccc23)c(O)c1 8.76%
COc1ccc(/C=N/Nc2nccnc2Cl)c(OC)c1 5.32%
Cc1cc(C)c(C)c(S(=O)(=O)N2CCSCC2)c1C 8.62%
N#Cc1c(NC(=O)COC(=O)c2ccc(F)cc2)sc2c1CCC2 1.58%
O=C(CSc1nc2c(cnn2-c2ccccc2)c(=O)[nH]1)N1CCCCC1 24.9%
COc1ccc(/C=C(\NC(=O)c2ccc(OC)cc2)C(=O)NC(CCSC)C(=O)O)cc1 (stereo unspecified) 9.06%
O=C(Nc1ccccc1)C1CCN(S(=O)(=O)c2ccc3c(c2)OCCO3)CC1 20.4%
CCCCn1c(SCC(N)=O)nnc1-c1ccco1 8.33%
NC(=O)CSc1nnc2ccc(-c3ccco3)nn12 16.6%
Cc1cc(C)c(C(=O)COc2cccnc2[N+](=O)[O-])cc1C -4.61%
O=C(COc1cccnc1[N+](=O)[O-])c1c[nH]c2ccccc12 21.6%
COc1ccc(C2OCC3(O)C(c4ccc(OC)c(OC)c4)OCC23)cc1OC (stereo unspecified) 4.9%
CN(C)c1ccc(/C=N/NS(=O)(=O)c2ccc(Br)cc2)cc1 24.5%
Cc1ccc(S(=O)(=O)N/N=C/c2ccccc2O)cc1[N+](=O)[O-] 12.5%
COc1ccc(/C=N/NS(=O)(=O)c2ccccc2)cc1OC 13.2%
CCN(CC)c1ccc(/C=N/NS(=O)(=O)c2cccc([N+](=O)[O-])c2)cc1 10.4%
C/C(=N/NS(=O)(=O)c1ccccc1)c1c[nH]c2ccccc12 31.3%
O=[N+]([O-])c1cccc(/C=N/NS(=O)(=O)c2ccccc2)c1 9.33%
COc1cc(/C=N/NS(=O)(=O)c2ccc(C)c([N+](=O)[O-])c2)cc([N+](=O)[O-])c1O 24.7%
C/C(=N\NS(=O)(=O)c1ccc([N+](=O)[O-])cc1)c1c[nH]c2ccccc12 34%
Cc1ccc(C(c2c(C)[nH][nH]c2=O)c2c(C)[nH][nH]c2=O)cc1[N+](=O)[O-] 20.9%
COC(=O)c1cccc(-n2c(C)cc(C=O)c2C)c1C 17.4%
NC(=O)C1CCN(C(=O)c2ccc(Oc3ccccc3)cc2)CC1 13.6%
COC(=O)c1c(S(N)(=O)=O)c2ccccc2n1C 21.9%
Nc1nccnc1C(=O)OCC(=O)N1CCN(S(=O)(=O)c2ccc(Cl)cc2)CC1 15.7%
CC1=NN(c2ccccc2)C(=O)C1c1ccccc1 (stereo unspecified) 31.6%
CC1=NN(c2ccccc2)C(=O)C1N=Nc1ccc(C)cc1 (stereo unspecified) -3.33%
CCOc1ccccc1NC(=O)COC(=O)CSc1ccc(Cl)cc1 -3.03%
COc1cccc(-c2nn(C)c3sc(C(=O)NCc4ccco4)cc23)c1 16.5%
CCn1c(-c2cc(OC)c(OC)c(OC)c2)n[nH]c1=S 8.67%
COc1cc(-c2nc(N)n[nH]2)cc(OC)c1OC 3.91%
O=C(CNC(=O)c1ccccc1)OCCCOC(=O)CNC(=O)c1ccccc1 8.32%
Cc1cc(C)c(C)c(S(=O)(=O)N2CCN(C(=O)c3ccco3)CC2)c1C 30.6%
Fc1ccc(-c2nc(-c3cccs3)[nH]c2-c2ccc(F)cc2)cc1 0.16%
O=C(O)c1ccc(-c2nc(-c3ccccc3)c(-c3ccccc3)[nH]2)cc1 13.6%
Cn1c(Cc2ccccc2)nnc1SCC(=O)NC1CC1 5.03%
Cc1cc(C)nc(SCSc2nc(C)cc(C)n2)n1 1.38%
Cc1cc(C)nc(SCCN(C)C)n1 21.5%
N#CC1=C(N)C2=CCCC[C@H]2[C@H](c2ccccc2)C1(C#N)C#N 10.5%
N#CC1=C(N)C2=CCCC[C@H]2[C@H](c2ccc(Br)cc2)C1(C#N)C#N 29.5%
CCOC(=O)C1=C(O)/C(=C\c2cccc(OC)c2)N=C1C 4.85%
CCOC(=O)C1=C(O)/C(=C\c2cccs2)N=C1C 10.2%
COC(=O)C1=C(O)/C(=C\c2cc(C)n(-c3ccccc3F)c2C)N=C1C 8.75%
COC(=O)C1=C(O)/C(=C\c2cc(C)n(-c3ccccc3C)c2C)N=C1C 21.4%
Cc1nc2ccccc2c(C)c1CC(=O)N(C)CC(=O)Nc1cccc(F)c1 6.37%
Cc1noc(C)c1C(=O)Nc1nc2ccc(Cl)cc2s1 13.7%
Cc1cc(C)nc(SCC(=O)N2CCCCC2)n1 24.1%
O=C1CCCC(=O)N1c1ccc(O)cc1 12.2%
O=C1c2ccc3c4c(ccc(c24)C(=O)N1c1ccc(O)cc1)C(=O)N(c1ccc(O)cc1)C3=O 2.8%
O=C(NC1CC1)C1=C[C@@H](c2ccccc2)C[C@@H](OCCCCO)O1 5.56%
COc1cc(/C=C(\C#N)C(=O)Nc2cccc(C(=O)O)c2)ccc1OCc1ccc(F)cc1 -17.7%
Cc1c(C(=O)NN)[nH]c2ccc([N+](=O)[O-])cc12 7.05%
